tim23-1 inh = inhibits growth of tim23-1 mutant yeast; inhibition, % at 20 µM; hit rate 1.3% among 330,000; S. cerevisiae tim23-1 growth, BacTiter-Glo luminescence, 24 h;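 active means growth inhibition of the mutant yeast at or above 50%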;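 further: temperature-sensitive mutant grown at 25 °C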
TIM10 inh = TIM10 yeast growth inhibition; S. cerevisiae TIM10 strain growth, BacTiter-Glo luminescence, 24 h; inhibition, % at 10 µM; hit rate 1.4% among 330,000; AID 463195;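 active means inhibition of 40% or more at the single tested concentration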;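 further: wild-type TIM10 isogenic control strain grown at permissive 25 °C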
NALP1 inh = inhibitors of NALP1 inflammasome in yeast; inhibition, % at 10 µM; hit rate 0.61% among 280,000; S. cerevisiae NALP1/ASC/caspase-1 growth, X-gal OD620, 72 h; in the data active means inhibition mostly above about 24%, no sharp cut-off; inactive means mostly below about 32%
NALP3 yeast inh = inhibitors of NALP3 inflammasome in yeast | Yeast reconstituted NLRP3/ASC/caspase-1, beta-gal luminescence, 24 h | inhibition, % at 10 µM | hit rate 0.39% among 330,000 | AID 2825;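 active means inhibition of 50% or more; inactive means inhibition below 50%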
tim10-1 inh = inhibits growth of tim10-1 mutant yeast; S. cerevisiae tim10-1 ts strain growth, BacTiter-Glo, 24 h; inhibition, % at 20 µM; hit rate 2.2% among 330,000; AID 463190;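 active means inhibition of at least 40%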;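 further: mutant grown at 25 °C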
NALP3 confirm = confirmation of NALP3 inhibitors in yeast | shares compounds with NALP3 yeast inh | yeast expressing human NALP3, luminescence | inhibition, % at 10 µM | hit rate 81% among 1,300 | AID 435006; in the data active means inhibition above about 48%
Casp1-ASC yeast = active in yeast caspase-1-ASC counter-screen for NALP3 inhibitors | shares compounds with NALP3 yeast inh | yeast expressing Caspase-1-ASC, luminescence counter screen | inhibition, % at 10 µM | hit rate 66% among 1,000
NALP3 yeast rt = yeast NALP3 inhibition, confirmed on retest; yeast expressing human NALP3, luminescence read-out; shares compounds with NALP3 yeast inh; inhibition, % at 10 µM; hit rate 53% among 1,000
Large screens that a line does not name were inactive (follow-up assays come after a bar, where shown); ! = not confirmed by another sample. Compounds with a hit are over-represented: about 4% of the library has one in this group of screens. Unless noted, no stated cut-off is given here; in the data, active means inhibition above about 50%; inactive means the rest.

COc1ccc(SC[C@H](C)CN2CC[C@H](C(C)(C)C)CCC2=O)cc1	none (no result: NALP1 inh)
Cc1ccc(/C=C(\C#N)c2nc3ccccc3[nH]2)s1	NALP3 yeast inh 51.1 | NALP3 confirm 63.0 | Casp1-ASC yeast inactive | NALP3 yeast rt inactive
N#C/C(=N\Nc1ccc(Cl)cc1)C(=O)c1ccccc1	NALP3 yeast inh 55 | NALP3 confirm 59 | Casp1-ASC yeast 73 | NALP3 yeast rt 84
O=C(O)c1cc(NC(=O)c2ccccc2F)cc(NC(=O)c2ccccc2F)c1	none
COc1ccccc1OCCNC(=O)c1ccc(C)c(S(=O)(=O)N2CCOCC2)c1	none (no result: NALP1 inh)
COc1ccc(NC(=O)c2cc3ccccc3o2)cc1	NALP3 yeast inh 55 | NALP3 confirm 79 | Casp1-ASC yeast 66 | NALP3 yeast rt 61
Cn1cccc1/C=C1\Cc2ccccc2C1=O	NALP3 yeast inh 54 | NALP3 confirm 69
Cc1c2c(nc3ccccc13)CC(C)(C)CC2=O	none
CC(C(=O)NCCC1=CCCCC1)c1ccc([N+](=O)[O-])cc1 (centres undefined)	NALP3 yeast inh 51 | NALP3 confirm 61 | Casp1-ASC yeast inactive | NALP3 yeast rt inactive
COc1ccc(CNC(=O)c2cc3c(=O)n4cccc(C)c4nc3n(CC3CCCO3)c2=N)cc1 (centres undefined)	NALP1 inh 36
C(=C\c1ccccc1)/CSc1nnc(-c2cccnc2)o1	NALP3 yeast inh 52.3 | NALP3 confirm inactive | Casp1-ASC yeast inactive | NALP3 yeast rt inactive
CCSCc1nnc(SCC(=O)Nc2nc(C)cs2)n1C	NALP1 inh 41
Clc1ccsc1-c1ccc2ccccc2n1	NALP1 inh 44
CCOc1ccc(NC(=O)c2csc3c2CCCC3)cc1	NALP3 yeast inh 52.4 | NALP3 confirm inactive
Cc1snc(SCc2ccc(Cl)cc2)c1C#N	NALP3 yeast inh 52.4 | NALP3 confirm 49.4 | Casp1-ASC yeast 62.8 | NALP3 yeast rt inactive
CCCCNc1nc(CC)c2c(c1C#N)CCCC2	NALP1 inh 41
Cc1ccc(OCc2nc(-c3ccccn3)no2)cc1	NALP3 yeast inh 56 | NALP3 confirm 70 | Casp1-ASC yeast 72 | NALP3 yeast rt 64
Cc1ccc(C(=O)CSc2ncnc3ccccc23)o1	NALP3 yeast inh 54 | NALP3 confirm 69 | Casp1-ASC yeast 73 | NALP3 yeast rt 58
COCCCNCCOCCOc1c(OC)cccc1OC	NALP1 inh 24
Cc1c(C(=O)NCCC2=CCCCC2)oc2ccc(S(=O)(=O)N3CCOCC3)cc12	NALP3 yeast inh 58 | NALP3 confirm 62 | Casp1-ASC yeast 55 | NALP3 yeast rt inactive
Fc1ccc(-n2nnc(-c3ncc[nH]3)n2)cc1	none (no result: NALP1 inh)
O=C(CCN1CCN(c2ccccc2F)CC1)c1ccc(Br)cc1	none
Cc1ccc(NC(=O)CN(C)C(=O)CNC(=O)c2sc3ccccc3c2Cl)cc1	none (no result: NALP1 inh)
CC(OC(=O)C1=COCCO1)C(=O)Nc1ccccc1C#N (centres undefined)	none
Cc1cccc(N=C2NC(=O)/C(=C/c3cccn3C)S2)c1	none
CCc1cc(OCCCCNCc2ccccc2)ccc1Cl	NALP1 inh 63
COc1cccc(NC(=O)[C@H](CC(C)C)NC(=O)N2CCn3c2nc2ccccc23)c1	none
COc1ccc(-c2cc(C3CCN(CC(O)C(F)(F)F)CC3)[nH]n2)cc1 (centres undefined)	none
O=C(CSc1nnc2scc(-c3ccccc3)n12)c1ccc2c(c1)OCCO2	none
Cc1ccc([N+](=O)[O-])cc1NC(=O)c1ccc(C(C)(C)C)cc1	NALP3 yeast inh 56.5 | NALP3 confirm 51.2 | Casp1-ASC yeast inactive | NALP3 yeast rt inactive
CCCCn1c(N)c(N(CC(C)C)C(=O)CCCc2cccs2)c(=O)[nH]c1=O	none
CCc1ccc(C2CC(c3ccc(Cl)cc3)=NNC2=O)cc1 (centres undefined)	none
O=C(NCCc1ccc(F)cc1)NC12CC3CC(CC(C3)C1)C2	none
CCn1c(=O)c(C(=O)NNC(=O)c2ccc(Cl)cc2Cl)c(O)c2ccccc21	NALP3 yeast inh 54.8 | NALP3 confirm 74.8 | Casp1-ASC yeast inactive | NALP3 yeast rt inactive
O=C(Nc1ccc2c(c1)OCCO2)C1CCCN(S(=O)(=O)c2cccnc2)C1 (centres undefined)	none
O=C(CSc1ccc2nnc(-c3ccccn3)n2n1)Nc1cccc(F)c1	none
O=C(O/N=C1/CCSc2ccccc21)c1ccc(F)cc1	none
O=C(CN1CCN(S(=O)(=O)c2ccc(Cl)cc2)CC1)Nc1ccc2c(c1)OCO2	none
O=C(CSc1nc2cc(Cl)ccc2s1)Nc1cccc(S(=O)(=O)N2CCOCC2)c1	none
Cc1nc2c(C#N)c(-c3ccc(Cl)cc3)ccn2n1	none
COc1ccc(C2C(C(=O)c3ccc(C)o3)=C(O)C(=O)N2c2cc(C)on2)cc1OC (centres undefined)	none
O=c1c2ccccc2nnn1CCO	none
Fc1ccc2c(c1)C1OCCCC1C(c1ccccc1)N2 (centres undefined)	NALP3 yeast inh 62 | NALP3 confirm inactive
O=C(Nc1nc2cc3c(cc2s1)OCO3)C1CCCCC1	NALP3 yeast inh 56 | NALP3 confirm 64 | Casp1-ASC yeast 56 | NALP3 yeast rt 53
CCCn1nnnc1NC(=O)COc1ccc(Br)cc1	none
C[C@]12CCC3C(CC[C@H]4CC(O)CC[C@]34C)C1CC/C2=N/O (some centres undefined)	NALP3 yeast inh 51 | NALP3 confirm 73 | Casp1-ASC yeast 71 | NALP3 yeast rt 55
COc1cc2c(cc1NC(=O)COc1ccccc1OC)oc1ccccc12	none
CC(C)(C)c1nc2ccc(NS(=O)(=O)c3ccc(F)c(F)c3F)cc2[nH]1	none
Clc1ccc(-c2csc(N3CCC(c4ccccc4)C3)n2)cc1 (centres undefined)	none
COc1cc(C)ccc1OCCOc1ccccc1Cl	NALP3 yeast inh 51 | NALP3 confirm 49 | Casp1-ASC yeast inactive | NALP3 yeast rt inactive
COc1cc(/C=N/O)cc(Br)c1OC	none
Cc1ccc(OCCn2cnc(Cl)c2Cl)cc1	NALP3 yeast inh 50 | NALP3 confirm 59
CCc1nnc(NC(=O)CSc2nnc(CNc3ccc(F)cc3)n2C2CCCCC2)s1	NALP1 inh 32
CCOc1ccc2oc(C(=O)N(CC)CC(=O)Nc3c(F)cccc3F)c(C)c2c1	none (no result: NALP1 inh)
